# Source: PubChem BioAssay (NCATS)
# Several values for one entry are separate records, joined by “and”; a condition that tells them apart may be missing. Equal entries are not always repeated. Activity calls are given as the source filed them. How the calls were made is not given here. Peptide text beside a SMILES is read from it.
# Target: Nuclear receptor subfamily 1 group I member 2 (Rattus norvegicus) (UniProt Q9R1A7)
# Experiment: qHTS assay for small molecule activators of the rat pregnane X receptor (rPXR) signaling pathway (AID 651751)
# Settings: rPXR reporter cells, luciferase (One-Glo), 24 h
# Further: 0% is about no effect.
# Chain of Nuclear receptor subfamily 1 group I member 2 (Rattus norvegicus) (Q9R1A7 whole entry, looked up): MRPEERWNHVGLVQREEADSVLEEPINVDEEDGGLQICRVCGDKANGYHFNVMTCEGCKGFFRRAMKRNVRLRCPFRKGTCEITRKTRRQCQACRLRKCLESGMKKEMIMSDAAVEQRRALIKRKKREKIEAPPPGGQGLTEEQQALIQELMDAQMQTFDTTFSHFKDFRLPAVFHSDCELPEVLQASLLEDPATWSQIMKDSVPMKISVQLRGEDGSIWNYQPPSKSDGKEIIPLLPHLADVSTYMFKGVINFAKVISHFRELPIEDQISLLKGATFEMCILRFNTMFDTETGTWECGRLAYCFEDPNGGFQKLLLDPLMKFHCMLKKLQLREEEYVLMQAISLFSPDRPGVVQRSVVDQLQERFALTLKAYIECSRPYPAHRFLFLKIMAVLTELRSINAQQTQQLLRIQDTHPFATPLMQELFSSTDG
row,Structure (SMILES),max response
1,CC1(C)NC(=O)N(c2ccc([N+](=O)[O-])c(C(F)(F)F)c2)C1=O,-9.05% (inactive)
2,Cc1ccc(C)c(OCCCC(C)(C)C(=O)O)c1,-0.498% (inactive) and -3.12% (inactive)
3,O=c1c(O)c(-c2ccc(O)cc2O)oc2cc(O)cc(O)c12,-2.11% (inactive)
4,NS(=O)(=O)c1cc(C(=O)O)c(NCc2ccco2)cc1Cl,7.06% (inactive) and 0.0174% (inactive)
5,Nc1nc(Cl)nc2c1ncn2[C@H]1C[C@H](O)[C@@H](CO)O1,-12.9% (inactive)
6,CS(=O)(=O)OCCCCOS(C)(=O)=O,1.78% (inactive) and 1.87% (inactive) and -0.923% (inactive)
7,N[C@@H](Cc1cc(I)c(Oc2cc(I)c(O)c(I)c2)c(I)c1)C(=O)O,4.68% (inactive)
8,CC(=O)N1CCN(c2ccc(OC[C@H]3CO[C@](Cn4ccnc4)(c4ccc(Cl)cc4Cl)O3)cc2)CC1,-5.89% (inactive)
9,CNC[C@H](O)c1ccc(O)c(O)c1,0.58% (inactive)
10,CCCc1cc(=O)[nH]c(=S)[nH]1,-3.12% (inactive) and -0.189% (inactive)
11,Cc1cc(O)c2c(c1)C(=O)c1cc(O)cc(O)c1C2=O,1.52% (inactive) and -0.614% (inactive)
12,Nc1ccc(S(N)(=O)=O)cc1,5.05% (inactive)
13,COC(=O)[C@H](Cc1ccccc1)NC(=O)[C@@H](N)CC(=O)O (H-Asp-Phe-OMe),-0.463% (inactive) and 3.11% (inactive)
14,COc1c2occc2cc2ccc(=O)oc12,0.0225% (inactive) and 5.31% (inactive)
15,CCN(CC)C(=S)SSC(=S)N(CC)CC,-4.1% (inactive)

# System: not listed separately
# Experiment: qHTS assay for small molecule activators of the human pregnane X receptor (PXR) signaling pathway (AID 720659)
# Settings: DPX-2 HepG2 CYP3A4-luciferase, 24 h; series mostly up to 92.3 µM
row,Structure (SMILES),outcome
1,CC1(C)NC(=O)N(c2ccc([N+](=O)[O-])c(C(F)(F)F)c2)C1=O,inactive
2,NS(=O)(=O)c1cc(C(=O)O)c(NCc2ccco2)cc1Cl,inactive
3,CN(C)c1ccc2nc3ccc(=[N+](C)C)cc-3sc2c1,inactive
4,CC(=O)N1CCN(c2ccc(OC[C@H]3CO[C@](Cn4ccnc4)(c4ccc(Cl)cc4Cl)O3)cc2)CC1,inactive
5,CNC[C@H](O)c1ccc(O)c(O)c1,inactive
6,CCCc1cc(=O)[nH]c(=S)[nH]1,inactive
7,Nc1ccc(S(N)(=O)=O)cc1,inactive
8,CC(=O)Nc1ccc(O)cc1,inactive
